From PubChem
Most compounds without a hit are left out; they make up all but 21% or so of the library.
CHX counter: counter-screen hit for Shiga toxin inhibitors, cycloheximide. cell reporter, cycloheximide protein synthesis inhibition counterscreen. max response, %. 300,000 compounds, 12% hits. AID 2314; in the data active means max response mostly above about 13%, no sharp cut-off; inactive means mostly below about 14%; further: read at 38.3 µM for the half of the compounds with a filed dose; 0% is about no effect
Pf growth 96h: inhibits malaria parasite growth, 96 h | P. falciparum luciferase reporter growth, 96 h | Potency, µM (series often up to 28.7 µM), inactives show at the highest dose activity change, negative = inhibition, most hits filed as inhibitors | 320,000 compounds, 6.9% hits | AID 504834; further: potency means the concentration at half of the fitted maximal effect; on the % scale 0 is the no-effect control and ±100 the full control effect
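Two-generation exposure (96 h) targets delayed-death phenotype. Reporter parasites carrying integrated firefly luciferase, in red cells at 2% hematocrit and 0.05% parasitemia final, kept at 37 C, 5% CO2; luminescence loss indicates inhibition.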
Pf growth 48h: inhibits P. falciparum growth in the first generation, 48 h; P. falciparum luciferase growth in erythrocytes, 48 h; Potency, µM (top dose mostly 28.7 µM), for the others: at the top dose activity change, negative = inhibition, actives largely listed as inhibitors; 310,000 compounds, 5.9% hits; AID 504832; further: potency means the concentration at half of the fitted maximal effect; on the % scale 0 is the no-effect control and ±100 the full control effect
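Erythrocytes infected with P. falciparum carrying an integrated firefly luciferase reporter (2% hematocrit, 0.1% parasitemia final) were exposed to compounds in RPMI 1640 with 0.5% Albumax at 37 C, 5% CO2. Growth inhibition was scored as reduced luminescence.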
Shiga inhibitor: blocks Shiga toxin action in Vero cells; Vero cells, Shiga toxin protein synthesis inhibition reporter; inhibition, % at 38.7 µM; 290,000 compounds, 9.2% hits; in the data active means inhibition mostly above about 28%, no sharp cut-off; inactive means mostly below about 43%; further: 0% is about no effect
* hit, by the source's call; ? = inconclusive; / = not tested or not shown; [ ] = remark or other dose. Unless noted, the call rests on the fitted dose curve; in most records, active means well fitted inhibition curve with a large enough effect; inconclusive means small, poorly fitted or top-dose-only effect, or another doubt; inactive means no such curve, though single readings can be large or run the other way.

SMILES	CHX counter	Pf growth 96h	Pf growth 48h	Shiga inhibitor
COc1ccc([C@H]2[C@H](C(=O)OC(C)(C)C)N3N=Cc4ccccc4C3C23C(=O)c2ccccc2C3=O)c(OC)c1 (stereo not given in full)	18*	1µM*	2.9µM*	45*
CCC(C)NC(=O)CN1c2cccc3cccc(c23)S1(=O)=O (stereo not given)	-4	-1%	-13%	14
Cc1ccc(N=C(N)N=C(N)N)cc1	-1	?	9.3µM*	-4
O=C(Nc1ccc2c(c1)OCO2)c1cnn2cccnc12	49*	/	283%	74*
Cc1cc(C)c(C#N)c(SCc2nnc(-c3ccccc3[N+](=O)[O-])o2)n1	47*	?	1%	70*
CCN(CC)c1ccc(C=Nc2ccc(C)cc2)c(O)c1	1	11%	5%	6
Cc1ccc(C)c(NC(=S)NC(NC(=O)N(C)C)C(Cl)(Cl)Cl)c1 (stereo not given)	-2	?	?	-11
COc1cccc(N2CCN(c3ccc4nnc(CCC(=O)Nc5ccc(F)cc5)n4n3)CC2)c1	4	?	?	14
CCCCCCCCCCCCCCCCOC[C@H](COP(=O)([O-])OCC[N+](C)(C)C)OC(=O)CCCCCCCC(=O)O	-3	/	/	-8
COCCN(C(=O)c1ccccc1OC1CCN(S(C)(=O)=O)CC1)C(C)C	1	?	-12%	-7
O=Cc1cc(N=Nc2ccccc2Cl)ccc1O	34*	-18%[5.75 µM]	?	29
CC(C)(Oc1ccc(CCNC(=O)c2ccc(-c3ccc(Cl)cc3)o2)cc1)C(=O)O	-1	?	-18%	-8
CN(C(=O)c1ccco1)c1nnc(C23CC4CC(CC(C4)C2)C3)s1	57*	-98%	?	83*
Cc1ccc(C(C)NC(=S)NC2CCCCC2)c(C)c1 (stereo not given)	-3	5.2µM*	10µM*	-8
CCOC(=O)C1CCCN(Cc2cc(=O)oc3cc(C)ccc23)C1 (stereo not given)	44*	16%	10%	69*
O=C(COc1ccc(Cl)cc1)NNC(=O)c1ccc2c(=O)n3c(nc2c1)CCC3	/	4%	17%	/
Cc1cc(C)c2nc(N3CCC(C(=O)N4CCCC4)CC3)sc2c1	12	?	8.3µM*	8
O=C(COC(=O)CC1SC(N2CCCC2)=NC1=O)Nc1ccc(Br)cc1 (stereo not given)	/	80%	59%	/
COc1ccc(C)cc1NC(=O)C(Sc1nnc(-c2cccs2)o1)c1ccccc1 (stereo not given)	11	?	?	-2
COc1ccc(NC(=O)c2c3c(nc4ccccc24)CCN(Cc2ccccc2)C3)c(OC)c1	7	9.3µM*	7.4µM*	-13
Cn1c(SCC(=O)NC2CCCC2)nc2c(c1=O)SCC2	-3	14%	6%	-15
N#CC(C#N)=C(N)/C(C#N)=C/c1cc(O)c(O)c(O)c1	/	9.3µM*	12µM*	/
CCCc1cc(C(=O)Nc2cc(OC)c(Cl)cc2OC)no1	-3	55%	/	12
O=C(Nc1ccc2c(c1)C(=O)NC2=O)c1ccccc1Cl	12	36%	19%	6
CCc1ccc(C2CC(c3ccco3)=NN2S(C)(=O)=O)cc1 (stereo not given)	45*	25%	3%	83*
SMILES	CHX counter	Pf growth 96h	Pf growth 48h	Shiga inhibitor
Cc1cccc(OCC(=O)O/N=C(\N)c2ccncc2)c1	20*	?	38%	59*
CCCN1CCCC(c2cccc(S(C)(=O)=O)c2)C1 (stereo not given)	-5	/	/	30
Brc1ccc(N=Cc2ccccn2)cc1	22*	20%	28%	54*
CCc1nnc(NC(=O)CSc2nnc(-c3cccnc3)n2C)s1	-2	15%	-2%	16
CCN(C(=O)CCN1C(=O)/C(=C/c2ccccc2)SC1=S)C1CCS(=O)(=O)C1 (stereo not given)	9	7.4µM*	13µM*	15
Cc1csc(NS(=O)(=O)c2ccc(Cl)cc2)n1	3	?	25%	15
CC(=O)NC1=NN(C(C)=O)C(c2ccc(C)cc2)S1 (stereo not given)	3	?	11%	-3
Nc1cccc(-n2nnnc2CN2CCOCC2)c1	0	10µM*	0%	12
COc1ccc(NC(=S)NC(NC(=O)c2cccc3ccccc23)C(Cl)(Cl)Cl)c([N+](=O)[O-])c1 (stereo not given)	-2	1.5µM*	/	-6
O=C(Nc1ccccc1)c1cc(Cl)nc2ccccc12	-6	?	-5%	7
Cc1ccc(CNC(=O)C2CC(c3cccc([N+](=O)[O-])c3)=NO2)cc1 (stereo not given)	13	42%	2.6µM*	13
COCCCNC(=S)NNC(=O)Cn1nc(C)c(Br)c1C	-2	9.3µM*	26%	-7
COc1cccc(-c2csc(N3CCN(C(=S)Nc4ccccc4)CC3)n2)c1	1	?	?	-4
C=CCNc1nc(-c2cc3ccccc3o2)cs1	40*	239%	167%	36
Cc1cc(S(=O)(=O)Cc2noc(-c3c(C)noc3C)n2)c(C)cc1Cl	-2	-20%	-11%	19
COc1ccc(F)cc1C(=O)C1CCCN(Cc2cccn2-c2ccccn2)C1 (stereo not given)	-2	3.3µM*	10µM*	2
Cc1cccc(N(C(=O)C(F)(F)F)C(C(=O)NC2CCCCC2)c2cccs2)c1 (stereo not given)	-2	9%	?	-6
CC(C)(C)C(=O)NC(=S)Nc1cc(C(F)(F)F)ccc1N1CCOCC1	-6	?	/	-7
O=C(Nc1ccccc1-c1nc2ccccc2s1)C1=COCCO1	-3	115%	4%	-8
c1ccc2sc(C3CCN(Cc4nnnn4Cc4ccc5c(c4)OCO5)CC3)nc2c1	-4	9%	?	2
Cc1cc(O)c(C(=O)/C=C/c2ccccc2)c(=O)o1	14	?	?	44*
COc1ccc(-c2nsc3c(N4CCCC4)ncnc23)cc1	49*	10%	104%	118*
Cc1ccc(C)c(NC(=O)c2cc(-c3ccccc3)nn2-c2ccccc2)c1	6	?	?	-3
O=c1ccc2[n+]([O-])c3ccc(O)cc3oc-2c1	4	4.7µM*	1.9µM*	31
CCn1c(/C=C/c2ccccc2Cl)nc2ccccc2c1=O	30*	1.7µM*	1.9µM*	74*
COc1ccc(-n2ncc3c(Nc4cccc(C)c4)ncnc32)cc1	15*	20%[5.75 µM]	65%	109*
Cc1ccc(C(C)NC(=S)NC2CCCCC2)cc1C (stereo not given)	-3	10µM*	10µM*	8
CCC(C)NC(=O)CSc1ccc(S(=O)(=O)N2CCN(Cc3ccccc3)CC2)cn1 (stereo not given)	/	9.3µM*	?	/
Cc1ccccc1-c1nnn(CC(=O)Nc2ccc3c(c2)OCCO3)n1	58*	?	21%	141*
